Test results reported in PubChem BioAssay (Tox21).
Records with an inconclusive call do not appear. Activity calls are given as the source filed them. Unless noted, calls follow the shape of the dose curve; as a rule, active = well fitted curve in the direction sought with a large enough effect in the repeat runs; inconclusive = weak or mixed curves; inactive = no such curve, though single readings can be large; an effect the other way counts as inactive or inconclusive.

Legend:
[1] = target: Progesterone receptor (Homo sapiens) (UniProt P06401); test: qHTS assay to identify small molecule agonists of the progesterone receptor (PR) signaling pathway (AID 1346784; calls by dose curve; also: nearly all actives have a fitted effect of over 30% in size)
Method in brief: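 PR-UAS-bla HEK 293T cells carrying a UAS-driven beta-lactamase reporter were seeded in medium with 2% charcoal-stripped FBS, preincubated 6 hr at 37C, then exposed to compounds in DMSO for 16 hr; agonism was read by LiveBLAzer B/G FRET fluorescence.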

[2] = target: Progesterone receptor (Homo sapiens) (UniProt P06401); test: qHTS assay to identify small molecule antagonists of the progesterone receptor (PR) signaling pathway (AID 1346795; active = well fitted inhibition curve with a large enough effect in the signal ratio in the repeat runs, not every such curve was filed as active; the % refers to the signal ratio)
Method in brief: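 PR-UAS-bla HEK293T cells carrying a UAS-driven beta-lactamase reporter were plated in medium with 2% charcoal-stripped FBS and rested 6 hr at 37C. Compounds were added with 1 nM R5020 (final) for 16 hr, then FRET substrate loaded 2 hr at room temperature.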

[3] = qHTS assay to identify small molecule antagonists of the progesterone receptor (PR) signaling pathway - cell viability counter screen (AID 1346798); also: series mostly up to about 92 µM; nearly all actives have a fitted effect of over 50% in size
Method in brief: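 PR-UAS-bla HEK293T cells in medium with 2% charcoal-stripped FBS were treated with compounds plus R5020 for 16 hr at 37C. Cell viability was then read by CellTiter-Glo luminescence after 30 min at room temperature in the same wells.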

[4] = qHTS assay to identify small molecule agonists of the progesterone receptor (PR) signaling pathway - cell viability counter screen (AID 1346799; calls by dose curve; also: nearly all actives have a fitted effect of over 45% in size)
Method in brief: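 PR-UAS-bla HEK293T cells, 3,000 per well in medium with 2% charcoal-stripped FBS, were preincubated 6 hr at 37C, then exposed to compounds for 16 hr; viability was read as CellTiter-Glo luminescence after 30 min at room temperature.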

[5] = qHTS assay to identify small molecule agonists of the TGF-beta/Smad signaling pathway - cell viability counter screen (AID 1346829); also: top concentration of the series differs between compounds; nearly all actives have a fitted effect of over 45% in size
Method in brief: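 CellTiter-Glo luminescence readout; SBE-bla HEK 293T cells, overnight plating, compound 5 hr at 37 C/5% CO2, then bla substrate 2 hr RT, then CellTiter-Glo 30 min RT.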

[6] = qHTS assay to identify small molecule agonists of the TGF-beta/Smad signaling pathway (AID 1346859; active = well fitted activation curve with a large enough effect in the signal ratio in the repeat runs, not every such curve was filed as active; the % refers to the signal ratio; also: series mostly up to about 77 µM)
Method in brief: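 HEK 293T cells stably carrying a beta-lactamase reporter driven by the Smad binding element were seeded overnight, exposed to DMSO-dissolved compounds for 5 hr at 37 C, 5% CO2, then loaded with FRET substrate for 2 hr at room temperature.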

[7] = Human pregnane X receptor (PXR) small molecule agonists, qHTS cell viability counter screen (AID 1346977); also: nearly all actives have a fitted effect of over 50% in size; also: potency is read from the fitted curve at half-maximal effect
Method in brief: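 PXR-Luc HepG2 cells in medium with 5% charcoal-stripped FBS were pre-incubated 5hr, then exposed to compounds for 24hr at 37C. Viability was read in the same wells by CellTiter-Fluor fluorescence, reagent added after 23hr with a 1hr incubation.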

[8] = Caspase-3/7 induction in HepG2 cells by small molecules, qHTS assay (AID 1346978); also: nearly all actives have a fitted effect of over 15% in size; also: potency is read from the fitted curve at half-maximal effect
Method in brief: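 Wild-type HepG2 cells (2,000/well) were settled 5 h at 37 C, 5% CO2, then exposed to compounds in DMSO for 17 h. Caspase-3/7 activity was read by luminescence 30 min after adding Caspase-Glo 3/7 reagent at room temperature.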

[9] = Caspase-3/7 induction in CHO-K1 cells by small molecules, qHTS assay (AID 1346980); also: nearly all actives have a fitted effect of over 15% in size
Method in brief: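 Wild-type cells were seeded at 1,500 per well and settled 5 hr at 37 C, 5% CO2, then exposed to DMSO-dissolved compounds for 17 hr. Caspase-Glo 3/7 reagent was added, and luminescence was read after 30min at room temperature.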

[10] = Caspase-3/7 induction in HepG2 cells by small molecules, qHTS cell viability counter screen (AID 1346981); also: nearly all actives have a fitted effect of over 30% in size; also: potency is read from the fitted curve at half-maximal effect; as to activity change, negative = cytotoxicity: series mostly up to about 92 µM
Method in brief: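 Treatment of HepG2 cells with DMSO-delivered compounds ran 16 hr at 37 C following a 5-hr pre-incubation of 2,000 cells/well. CellTiter-Fluor fluorescence, read after 1 hr, served as the viability measure in a qHTS format.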

[11] = target: Nuclear receptor subfamily 1 group I member 2 (Homo sapiens) (UniProt O75469); test: Human pregnane X receptor (PXR) small molecule agonists, qHTS assay (AID 1346982); also: nearly all actives have a fitted effect of over 35% in size; also: potency is read from the fitted curve at half-maximal effect
Method in brief: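 Stable HepG2 line reporting PXR-mediated CYP3A4 expression via luciferase. Treatment: 24 hr with compounds in DMSO at 37 C. Detection: ONE-Glo luminescence.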

[12] = target: Cytochrome P450 2D6 (Homo sapiens) (UniProt P10635); test: Cytochrome P450 Family 2 Subfamily D Member 6 (CYP2D6) small molecule antagonists: luciferase reporter qHTS assay (AID 1671196); also: nearly all actives have a fitted effect of over 50% in size; also: potency is read from the fitted curve at half-maximal effect; as to activity change, negative = inhibition: series mostly up to about 120 µM
Method in brief: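 Chemicals tested for interference with CYP2D6 activity; proluciferin substrate, NADPH regeneration, 1 h at room temperature, luminescent detection.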

[13] = target: Cytochrome P450 2C19 (Homo sapiens) (UniProt P33261); test: Cytochrome P450 Family 2 Subfamily C Member 19 (CYP2C19) small molecule antagonists: luciferase reporter qHTS assay (AID 1671197); also: nearly all actives have a fitted effect of over 65% in size; also: potency is read from the fitted curve at half-maximal effect; as to activity change, negative = inhibition: series mostly up to about 120 µM
Method in brief: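 Enzyme-substrate mix with proluciferin substrate (P450-Glo CYP2C19 system) preincubated with compounds 10 min at room temperature; NADPH regeneration solution added, 37C for 1 h; detection reagent stops reaction, luminescence read after 20 min. Ketoconazole positive control.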

[14] = qHTS assay to identify small molecule antagonists of the TGF-beta/Smad signaling pathway - cell viability counter screen (AID 1346824); also: nearly all actives have a fitted effect of over 50% in size
Method in brief: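 SBE-bla HEK 293T cells were plated overnight at 37 C, then given compounds in DMSO plus TGF-beta1 (added as 0.25 ng/mL solution) for 5 hr. After the bla read, CellTiter-Glo was added to the same wells and luminescence read after 30 min at room temperature.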

[15] = target: Thyrotropin-releasing hormone receptor (Homo sapiens) (UniProt P34981); test: qHTS assay to identify small molecule antagonists of the thyrotropin-releasing hormone receptor (TRHR) signaling pathway (AID 1346877; active = well fitted inhibition curve with a large enough effect in the repeat runs, not every such curve was filed as active; also: series mostly up to about 51 µM)
Method in brief: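 Overnight-plated (18 h, 37 °C) HEK293 cells expressing TRHR were dye-loaded 2 h, treated with compound, then stimulated with TRH at 1 nM final. Fluorescence intensity was captured every second for 3 min.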

[16] = target: Thyrotropin-releasing hormone receptor (Homo sapiens) (UniProt P34981); test: qHTS assay to identify small molecule agonists of the thyrotropin-releasing hormone receptor (TRHR) signaling pathway (AID 1346891; calls by dose curve; also: series mostly up to about 58 µM)
Method in brief: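 TRHR-expressing HEK293 cells were plated 18 h at 37 °C/5% CO2, loaded with calcium dye 2 h at 37 °C, then given compound in DMSO; fluorescence was read kinetically for 3 min at 1 s intervals.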

[17] = Caspase-3/7 induction in CHO-K1 cells by small molecules, qHTS cell viability counter screen (AID 1346979); also: nearly all actives have a fitted effect of over 35% in size; also: potency is read from the fitted curve at half-maximal effect
Method in brief: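 Wild-type CHO-K1 cells were seeded at 1,500 per well, rested 5hr at 37 C, then exposed to compounds in DMSO. After 16hr, CellTiter-Fluor reagent was added and fluorescence read 1hr later as the viability measure.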

[18] = target: Nuclear receptor subfamily 1 group I member 2 (Rattus norvegicus) (UniProt Q9R1A7); test: Rat pregnane X receptor (rPXR) activation by small molecules, qHTS assay (AID 1346983); conditions: rPXR luciferase reporter cells, One-Glo luminescence, 24 h; hits give high values; also: nearly all actives have a fitted effect of over 20% in size
Method in brief: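 Cell-based rPXR luciferase reporter assay, 2,000 cells per well, rested 5hr at 37 C before compound addition in DMSO, then 24 hr at 37 C. One-Glo reagent was added and luminescence read after 30 min at room temperature.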

[19] = target: Nuclear receptor subfamily 1 group I member 2 (Homo sapiens) (UniProt O75469); test: CYP3A4 induction through human pregnane X receptor (PXR) by small molecules, qHTS assay (AID 1346984); also: nearly all actives have a fitted effect of over 40% in size
Method in brief: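 After 24 h at 37C with compound, DPX-2 cells (HepG2, co-transfected PXR response element and CYP3A4 promoter-luciferase) got 3uM final P450-Glo Luciferin-IPA for 3 h; One-Glo luminescence followed.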

[20] = target: Nuclear receptor subfamily 1 group I member 2 (Homo sapiens) (UniProt O75469); test: Human pregnane X receptor (PXR) activation by small molecules, qHTS assay (AID 1346985); also: nearly all actives have a fitted effect of over 40% in size
Method in brief: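 DPX-2 cells (HepG2 co-transfected with a PXR response element and a CYP3A4-promoter luciferase construct) were seeded at 2,000 per well, rested 5 hr at 37C, then exposed to DMSO-dissolved compounds for 24 hr. Activation was read as luciferase luminescence.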
% is scaled to controls: 0 for no effect and ±100 for the full control effect.

Sequence of Progesterone receptor (Homo sapiens) (P06401 whole entry, looked up): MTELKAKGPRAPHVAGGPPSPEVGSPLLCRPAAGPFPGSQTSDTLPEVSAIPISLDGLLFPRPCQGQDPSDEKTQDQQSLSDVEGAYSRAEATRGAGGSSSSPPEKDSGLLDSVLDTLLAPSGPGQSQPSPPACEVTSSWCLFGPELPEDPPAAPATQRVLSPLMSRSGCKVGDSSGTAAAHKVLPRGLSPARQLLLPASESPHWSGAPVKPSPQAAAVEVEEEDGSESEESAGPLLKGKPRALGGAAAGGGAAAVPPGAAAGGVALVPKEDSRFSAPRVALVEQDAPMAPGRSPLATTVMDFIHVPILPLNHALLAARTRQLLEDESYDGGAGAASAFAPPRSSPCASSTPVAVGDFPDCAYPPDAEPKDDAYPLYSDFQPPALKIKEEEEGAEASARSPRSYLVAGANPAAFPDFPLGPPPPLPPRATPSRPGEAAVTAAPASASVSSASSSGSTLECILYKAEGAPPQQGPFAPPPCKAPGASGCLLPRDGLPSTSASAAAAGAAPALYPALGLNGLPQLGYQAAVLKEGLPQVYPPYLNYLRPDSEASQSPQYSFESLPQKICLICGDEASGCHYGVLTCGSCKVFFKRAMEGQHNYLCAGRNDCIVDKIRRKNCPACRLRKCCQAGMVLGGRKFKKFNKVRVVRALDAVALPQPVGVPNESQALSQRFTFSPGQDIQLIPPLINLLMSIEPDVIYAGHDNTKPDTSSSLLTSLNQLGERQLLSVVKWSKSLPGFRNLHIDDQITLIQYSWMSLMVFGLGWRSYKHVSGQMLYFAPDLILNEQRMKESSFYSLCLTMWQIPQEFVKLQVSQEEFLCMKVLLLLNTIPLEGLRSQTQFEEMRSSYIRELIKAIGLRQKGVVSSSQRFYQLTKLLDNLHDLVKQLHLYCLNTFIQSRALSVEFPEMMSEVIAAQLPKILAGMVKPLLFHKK
Sequence of Thyrotropin-releasing hormone receptor (Homo sapiens) (P34981 whole entry, looked up): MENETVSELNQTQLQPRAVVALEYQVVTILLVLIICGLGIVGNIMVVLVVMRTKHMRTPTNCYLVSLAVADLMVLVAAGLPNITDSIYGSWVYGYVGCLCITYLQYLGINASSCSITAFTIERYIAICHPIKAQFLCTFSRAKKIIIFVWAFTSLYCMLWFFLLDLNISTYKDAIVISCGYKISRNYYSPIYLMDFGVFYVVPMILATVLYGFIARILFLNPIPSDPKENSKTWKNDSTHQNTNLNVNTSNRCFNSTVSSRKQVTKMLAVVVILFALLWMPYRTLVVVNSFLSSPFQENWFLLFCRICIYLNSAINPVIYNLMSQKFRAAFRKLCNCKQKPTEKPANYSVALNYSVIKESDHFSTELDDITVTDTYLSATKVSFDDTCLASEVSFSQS
Sequence of Cytochrome P450 2C19 (Homo sapiens) (P33261 whole entry, looked up): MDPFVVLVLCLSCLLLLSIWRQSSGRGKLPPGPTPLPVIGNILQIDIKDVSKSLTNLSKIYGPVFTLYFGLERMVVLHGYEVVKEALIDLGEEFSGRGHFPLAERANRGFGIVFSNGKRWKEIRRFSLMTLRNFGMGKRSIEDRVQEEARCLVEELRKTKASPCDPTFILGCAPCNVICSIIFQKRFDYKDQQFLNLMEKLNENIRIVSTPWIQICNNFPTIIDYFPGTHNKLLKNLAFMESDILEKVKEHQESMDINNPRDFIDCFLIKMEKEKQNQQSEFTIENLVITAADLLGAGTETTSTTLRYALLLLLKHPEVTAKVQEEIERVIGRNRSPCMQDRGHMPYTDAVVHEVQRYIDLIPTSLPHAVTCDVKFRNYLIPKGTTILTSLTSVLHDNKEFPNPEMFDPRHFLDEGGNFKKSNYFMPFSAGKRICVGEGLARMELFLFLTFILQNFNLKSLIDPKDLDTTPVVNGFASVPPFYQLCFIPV
Sequence of Nuclear receptor subfamily 1 group I member 2 (Homo sapiens) (O75469 whole entry, looked up): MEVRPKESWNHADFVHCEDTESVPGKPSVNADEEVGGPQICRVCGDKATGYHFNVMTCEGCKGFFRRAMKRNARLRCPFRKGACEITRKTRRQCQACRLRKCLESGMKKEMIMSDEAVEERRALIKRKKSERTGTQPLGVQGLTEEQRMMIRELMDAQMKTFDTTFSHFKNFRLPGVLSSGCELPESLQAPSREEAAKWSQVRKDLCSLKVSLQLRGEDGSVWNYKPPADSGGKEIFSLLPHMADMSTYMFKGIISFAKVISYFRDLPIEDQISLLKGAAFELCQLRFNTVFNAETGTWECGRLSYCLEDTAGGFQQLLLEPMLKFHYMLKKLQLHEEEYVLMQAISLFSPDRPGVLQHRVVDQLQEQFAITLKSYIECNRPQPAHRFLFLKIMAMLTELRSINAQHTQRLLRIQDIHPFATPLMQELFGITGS
Sequence of Cytochrome P450 2D6 (Homo sapiens) (P10635 whole entry, looked up): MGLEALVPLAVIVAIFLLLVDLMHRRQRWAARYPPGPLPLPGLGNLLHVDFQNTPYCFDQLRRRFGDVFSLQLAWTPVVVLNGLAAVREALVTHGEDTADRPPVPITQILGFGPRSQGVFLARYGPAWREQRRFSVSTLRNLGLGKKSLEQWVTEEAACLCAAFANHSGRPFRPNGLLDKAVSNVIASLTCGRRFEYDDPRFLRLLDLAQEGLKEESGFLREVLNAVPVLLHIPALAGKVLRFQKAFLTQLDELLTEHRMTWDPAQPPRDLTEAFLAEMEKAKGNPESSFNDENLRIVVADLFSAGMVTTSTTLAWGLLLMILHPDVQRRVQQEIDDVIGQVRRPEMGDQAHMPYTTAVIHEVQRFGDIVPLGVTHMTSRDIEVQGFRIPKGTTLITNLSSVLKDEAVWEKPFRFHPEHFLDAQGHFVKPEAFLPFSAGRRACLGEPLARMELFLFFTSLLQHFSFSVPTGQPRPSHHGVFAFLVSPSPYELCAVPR
Sequence of Nuclear receptor subfamily 1 group I member 2 (Rattus norvegicus) (Q9R1A7 whole entry, looked up): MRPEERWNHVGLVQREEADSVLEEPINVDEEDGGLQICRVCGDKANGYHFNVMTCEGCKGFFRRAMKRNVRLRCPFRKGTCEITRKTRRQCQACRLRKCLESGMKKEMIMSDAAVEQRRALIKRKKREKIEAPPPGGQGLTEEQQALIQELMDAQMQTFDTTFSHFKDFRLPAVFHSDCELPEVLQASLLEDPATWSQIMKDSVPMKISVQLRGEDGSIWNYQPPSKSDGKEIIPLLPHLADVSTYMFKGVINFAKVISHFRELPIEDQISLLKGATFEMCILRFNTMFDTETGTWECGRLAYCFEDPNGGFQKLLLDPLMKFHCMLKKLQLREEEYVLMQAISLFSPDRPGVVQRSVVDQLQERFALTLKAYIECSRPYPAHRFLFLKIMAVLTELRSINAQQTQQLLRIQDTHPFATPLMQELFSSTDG

COc1cc2nc(N3CCN(C(=O)c4ccco4)CC3)nc(N)c2cc1OC
inactive: activation [1] 4.29% [at 19 µM] | activity change, negative = inhibition [2] 5.13% [at 18.9 µM] | activity change, negative = cytotoxicity [3] -16.5% [at 18.9 µM] | activity change, negative = cytotoxicity [4] 2.28% [at 19 µM] | activity change, negative = cytotoxicity [5] 0.758% [at 15.8 µM] | activation [6] -4.52% [at 15.8 µM] | caspase activation [8] 12.8% [at 19 µM] | caspase-3/7 activation [9] 0.614% [at 19 µM] | activity change, negative = cytotoxicity [10] -12% [at 19 µM] | activation [11] 6.3% [at 19 µM] | activity change, negative = inhibition [12] -17.8% [at 23.6 µM] | activity change, negative = inhibition [13] 16.3% [at 23.6 µM]
active: Potency [7] 11.6 µM

Cc1cccc(C(=O)O)c1O
inactive: Potency [1] | Potency [2] | Potency [3] | Potency [14] | Potency [5] | Potency [6] | Potency [15] | outcome [16] | Potency [7] | Potency [8] | Potency [17] | Potency [9] | Potency [10] | Potency [11] | max activation [18] -0.388% | Potency [19] | Potency [20] | Potency [12] | Potency [13]

O=C(O)c1cc(-c2ccc(F)cc2F)ccc1O
inactive: Potency [1] | Potency [2] | Potency [3] | Potency [4] | Potency [14] | Potency [5] | Potency [7] | Potency [8] | Potency [17] | Potency [9] | Potency [10] | Potency [11] | max activation [18] -2% | Potency [19] | Potency [20] | Potency [12] | Potency [13]

CCN1C(=O)c2ccccc2C1Nc1ccc(OCCN2CCCCC2)cc1 (stereo unspecified)
active: Potency [11] 1.68 µM
inactive: Potency [1] | Potency [2] | Potency [3] | Potency [14] | Potency [5] | Potency [6] | Potency [15] | outcome [16] | Potency [8] | Potency [17] | Potency [9] | Potency [10]

O=C(Nc1ccc2c(O)c(N=Nc3ccc(N=Nc4ccc(S(=O)(=O)O)cc4)cc3)c(S(=O)(=O)O)cc2c1)c1ccccc1
inactive: Potency [1] | Potency [2] | Potency [3] | Potency [4] | Potency [14] | Potency [5] | Potency [15] | outcome [16] | Potency [8] | Potency [9] | Potency [11]
active: Potency [7] 8.63 µM | Potency [17] 15.4 µM | Potency [10] 24.3 µM | Potency [12] 35.6 µM

C/C=C/C=C/COC(=O)C(C)C
active: Potency [7] 68.6 µM | Potency [17] 54.5 µM | Potency [11] 43.3 µM | Potency [13] 79.6 µM
inactive: Potency [1] | Potency [2] | Potency [3] | Potency [4] | Potency [14] | Potency [5] | Potency [15] | outcome [16] | Potency [8] | Potency [9] | Potency [12]

CC(C)(C)c1ccc(C(O)CCCN2CCC(C(O)(c3ccccc3)c3ccccc3)CC2)cc1 (stereo unspecified)
inactive: Potency [1] | Potency [2] | Potency [3] | Potency [4] | Potency [14] | Potency [7] | Potency [11] | Potency [13]
active: Potency [8] 11.9 µM | Potency [17] 11.9 µM

CN(C)CCN1CCN(c2cccc(Cl)c2)C1=O
inactive: Potency [1] | Potency [2] | Potency [3] | Potency [14] | Potency [5] | Potency [6] | Potency [15] | outcome [16] | Potency [7] | Potency [8] | Potency [17] | Potency [9] | Potency [10] | Potency [11]
